# Compounds with a hit are over-represented: about 6.7% of the library has one in this group of screens.
# Pf Dd2 inh: P. falciparum Dd2 growth inhibition | AID 1159554 | SYBR Green, 72 h; stronger effect = lower value | 94,000 compounds, 2.3% hits | activity change, % at 10 µM; in the data active = activity change below about -80%; inconclusive = no clear call, values can overlap the other calls
# T cruzi growth-1: blocks T. cruzi growth in NIH3T3 culture. T. cruzi beta-gal in NIH3T3, GalScreen luminescence, 90 h. inhibition, % at 8.34 µM. 77,000 compounds, 5.9% hits. AID 624255;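 active = mean inhibition above about 93%, with at least 55% of replicates each passing it, limit read from the data, passing the limit was not always enough; inconclusive = only one of those two conditions holds; inactive = neither condition holds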
# C diff growth: C. difficile growth inhibition. 86,000 compounds, 0.25% hits. growth activity, negative = inhibition, % at 16 µg/mL (by protocol). Clostridium difficile clinical isolate growth, OD600, 24 h; stronger effect = lower value. AID 1259249;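 active = mean growth activity at or below -80% and every replicate also at or below -80%; inconclusive = mean at or below -80% but some replicate above -80%; inactive = mean growth activity above -80%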;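 note: 0% = DMSO wells and -100% = levofloxacin 16 µg/mL wells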
# T cruzi growth-2: inhibitors of T. cruzi proliferation; shares compounds with T cruzi growth-1; T. cruzi beta-gal in NIH3T3, GalScreen luminescence, 90 h; inhibition, % at 8.35 µM; 5,600 compounds, 72% hits;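 active = mean replicate inhibition above about 95% and at least 55% of replicates individually reaching it, limit read from the data; inconclusive = only one of the two criteria is met; inactive = neither criterion is met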
# T cruzi growth-3: Trypanosoma cruzi proliferation inhibition; inhibition, % at 2.09 µM; shares compounds with T cruzi growth-1; AID 651740; T. cruzi beta-gal in NIH3T3, GalScreen luminescence, 90 h; 5,600 compounds, 21% hits;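 active = mean inhibition above about 95%, with at least 55% of replicates also reaching it, limit read from the data; inconclusive = meets just one of the two conditions; inactive = meets neither condition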;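 note: plate controls were neutral control median for no effect and positive control median for full effect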
# NIH3T3 tox: kills mouse NIH/3T3 fibroblasts; shares compounds with T cruzi growth-1; NIH/3T3 viability, CellTiter-Glo ATP luminescence, 90 h; 5,600 compounds, 14% hits; AID 651742; cytotoxicity (signal decrease), % at 8.35 µM;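 active = mean signal decrease across replicates above about 35% based on untreated-well scatter, with enough replicates individually passing, limit read from the data; inconclusive = no rule stated though some were filed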;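 note: 0% = median of neutral control wells and 100% = median of positive control wells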
# NIH3T3 tox 2: cytotoxicity in mouse NIH/3T3 fibroblasts. shares compounds with T cruzi growth-1. NIH/3T3 viability, CellTiter-Glo ATP luminescence, 90 h. inhibition, % at 24.9 µM. 5,600 compounds, 56% hits;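 active = mean loss of cell viability signal at or above a set limit, and enough replicates individually reaching it; inconclusive = meets only the mean limit or only the replicate share; inactive = meets neither condition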;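 note: 0% = median of neutral control wells and 100% = median of positive control wells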
# Numbers without * were called inactive; ? = inconclusive; nt = no result shown; ! = a repeat was not active.
SMILES,Pf Dd2 inh,T cruzi growth-1,C diff growth,T cruzi growth-2,T cruzi growth-3,NIH3T3 tox,NIH3T3 tox 2
C[C@H](CO)N1C[C@H](C)[C@H](CN(C)C(=O)C2CCC2)Oc2cc(C#CC3CC3)ccc2S1(=O)=O,-23.5,88.7,3.0,nt,nt,nt,nt
C[C@@H]1CN([C@@H](C)CO)C(=O)c2cc(-c3cccc(C#N)c3)cnc2O[C@@H]1CN(C)Cc1ccc(F)cc1,-1.1,35.3,3.9,nt,nt,nt,nt
CNC[C@@H]1Oc2cc(C#Cc3ccccc3OC)ccc2S(=O)(=O)N([C@@H](C)CO)C[C@H]1C,nt,105.3*,-4.0,104.5*,84.3,9.9,103.9*
COc1ccc(S(=O)(=O)Nc2ccc3c(c2)C(=O)N([C@@H](C)CO)C[C@H](C)[C@H](CN(C)Cc2ccc(Cl)c(Cl)c2)OCCCC[C@@H](C)O3)cc1,-61.0,41.0,nt,nt,nt,nt,nt
O=C(Nc1ccccc1F)N1[C@@H](CO)[C@@H]2c3ccccc3NC[C@@H]21,-2.6,-23.9,-3.2,nt,nt,nt,nt
C[C@@H]1CCCCO[C@H](CN(C)C(=O)Nc2ccc3c(c2)OCO3)[C@@H](C)CN([C@@H](C)CO)C(=O)c2cc(NC(=O)Cc3ccccc3)ccc2O1,-65.7,54.2,4.1,nt,nt,nt,nt
O=C(C[C@H]1C[C@@H]2c3cc(NS(=O)(=O)c4ccc(F)cc4)ccc3O[C@@H]2[C@H](CO)O1)NCc1ccc(Oc2ccccc2)cc1,-32.5,118.1*,nt,97.3*,32.0,-9.8,78.6*
C[C@@H]1CCCCO[C@@H](CN(C)C(=O)Nc2ccc(C(F)(F)F)cc2)[C@H](C)CN([C@@H](C)CO)C(=O)c2cc(NC(=O)Nc3ccc(C(F)(F)F)cc3)ccc2O1,8.2,115.7*,17.7,99.0*,113.0*,-17.4,-25.0
CCCC#Cc1ccc([C@@H]2[C@H](CO)N3CCCCN(Cc4cccnc4)C[C@@H]23)cc1,-66.4,102.9*,-4.3,105.0*,80.8,29.4,103.7*
C[C@H]1CN([C@@H](C)CO)C(=O)Cc2cc(NC(=O)C3CC3)ccc2O[C@@H]1CN(C)CC1CC1,20.3,21.1,0.9,nt,nt,nt,nt
C[C@@H]1CCCCO[C@@H](CN(C)C(=O)Nc2ccc(F)cc2)[C@@H](C)CN([C@H](C)CO)C(=O)c2cc(NS(=O)(=O)c3cccs3)ccc2O1,15.5,7.2,3.1,nt,nt,nt,nt
CN1c2ccc(-c3ccccc3F)cc2[C@@H]2[C@@H](CCN2C(=O)Nc2ccc(F)cc2)[C@@H]1CO,0.8,107.0*,-10.2,103.6*,101.4*,13.8,43.4*
COc1ccccc1CN1CC[C@@H]2[C@H]1c1cc(-c3cccc(F)c3)ccc1N[C@@H]2CO,-75.7,26.3,-0.6,nt,nt,nt,nt
C[C@H]1CCCCO[C@@H](CN(C)C(=O)Nc2ccc3c(c2)OCO3)[C@@H](C)CN([C@@H](C)CO)C(=O)c2cc(NC(=O)Nc3ccccc3)ccc2O1,-3.2,117.2*,-8.9,111.0*,6.1,-14.5,-2.5
COc1ccc(S(=O)(=O)N(C)C[C@H]2OCCCC[C@@H](C)Oc3ccc(NC(=O)Cc4ccccc4)cc3C(=O)N([C@@H](C)CO)C[C@H]2C)cc1,-71.4,70.8,6.6,nt,nt,nt,nt
C[C@H](CO)N1C[C@H](C)[C@H](CN(C)S(=O)(=O)c2ccccc2)Oc2ccc(NC(=O)Nc3ccccc3)cc2CC1=O,-29.0,54.2,10.1,nt,nt,nt,nt
C[C@H](CO)N1C[C@H](C)[C@@H](CN(C)CC2CC2)OCCCC[C@H](C)Oc2ccc(NC(=O)Nc3ccc(C(F)(F)F)cc3)cc2C1=O,-65.1,56.7,8.6,nt,nt,nt,nt
OC[C@@H]1[C@H](c2ccc(C3=CCCC3)cc2)[C@@H]2CN(CCC(F)(F)F)CCCCN12,-25.0,104.2*,11.9,?,48.5,21.2,104.7*
COc1ccccc1-c1ccccc1[C@H]1[C@H](C#N)N(C(=O)C2CC2)[C@H]1CO,22.2,nt,-10.2,nt,nt,nt,nt
C[C@@H]1CN([C@@H](C)CO)C(=O)c2cc(NS(=O)(=O)c3ccc(F)cc3)ccc2O[C@@H](C)CCCCO[C@@H]1CN(C)C(=O)Nc1cccc2ccccc12,-86.0*,100.6*,-0.8,103.8*,54.6,20.8,18.5
N#C[C@H]1[C@H](c2ccc(-c3ccccc3F)cc2)[C@H](CO)N1C(=O)C1CC1,-11.7,29.9,2.6,nt,nt,nt,nt
C[C@H](O)C#Cc1ccc([C@H]2[C@@H](CO)N3CCCCN(C(=O)c4ccncc4)C[C@@H]23)cc1,18.5,12.2,-0.9,nt,nt,nt,nt
Cc1noc(C)c1S(=O)(=O)Nc1cccc2c1O[C@@H](CN(C)C(=O)NC1CCCCC1)[C@@H](C)CN([C@@H](C)CO)C2=O,1.9,69.4,nt,nt,nt,nt,nt
N#C[C@@H]1[C@H](c2ccc(-c3ccc(F)cc3)cc2)[C@@H](CO)N1c1nc(-c2ccccc2)cs1,-20.9,nt,-5.6,nt,nt,nt,nt
C[C@H](CO)N1C[C@H](C)[C@H](CN(C)Cc2cccc(F)c2)Oc2cc(-c3ccccc3)ccc2S1(=O)=O,-39.7,120.5*,12.7,108.4*,68.6,24.5,103.5*
SMILES,Pf Dd2 inh,T cruzi growth-1,C diff growth,T cruzi growth-2,T cruzi growth-3,NIH3T3 tox,NIH3T3 tox 2
CO[C@H]1CN(C)C(=O)c2cc(NS(=O)(=O)c3cn(C)cn3)ccc2OC[C@H](C)N(C)C[C@@H]1C,29.5,-7.9,10.2,nt,nt,nt,nt
C[C@@H]1CN([C@@H](C)CO)C(=O)c2cc(NC(=O)C3CCCCC3)ccc2O[C@@H](C)CCCCO[C@@H]1CN(C)S(=O)(=O)c1ccc(Cl)cc1,-80.8*,?,-0.3,104.6*,50.6,-21.8,16.5
Cc1ccc(S(=O)(=O)N(C)C[C@@H]2Oc3c(NC(=O)Nc4c(C)noc4C)cccc3C(=O)N([C@@H](C)CO)C[C@H]2C)cc1,-6.7,32.3,2.9,nt,nt,nt,nt
Cc1ccccc1-c1ccc([C@H]2[C@@H](CO)N3CCCCN(Cc4cccnc4)C[C@H]23)cc1,-64.7,109.1*,2.8,105.7*,90.8,45.6*,106.1*
CN(C)CC(=O)N1[C@@H](C#N)[C@H](c2ccc(C#CC3CC3)cc2)[C@@H]1CO,-0.4,96.4*,-0.2,96.8*,44.9,-19.5,-9.8
C[C@@H]1CN([C@@H](C)CO)C(=O)c2cc(NC(=O)c3ccncc3)ccc2O[C@@H](C)CCCCO[C@@H]1CN(C)C(=O)c1ccccc1,-12.7,48.1,-0.8,nt,nt,nt,nt

# Assay outcomes deposited in PubChem by Broad Institute.
